# Measured values published in ChEMBL document CHEMBL4513216, “Probing the Open Global Health Chemical Diversity Library for Multistage-Active Starting Points for Next-Generation Antimalarials” (ACS Infect Dis, 2020).
# Screen size: about 68,000 compounds; about 2,700 (4%) showed an effect of 50% or more. The sample holds strong results, similar compounds and a random draw of the others, so the mix is not that of the screen.
# System: Plasmodium berghei
# Assay: Screen against P. berghei liver stage (PbLuc), transformed with Luciferase, at 2uM
# Type: functional, HepG2
# Details: tested at 2 uM
row,Structure (SMILES),INHIBITION
1,Cc1cc(-c2ccccc2C(=O)O)nc(C2CCCCN2C)n1 (stereo unspecified),11.52%
2,CCOc1ncnc2c1CCN(S(=O)(=O)c1ccccc1)CC2,55.07%
3,Cn1nc(-c2cccs2)cc1[C@H]1CN2CC[C@H]1C[C@@H]2CNS(C)(=O)=O,40.83%
4,CN(C)C(=O)N1CCN(C(=O)CCc2ccccc2)[C@H]2CS(=O)(=O)C[C@H]21,-93.14%
5,O=C(c1cscn1)N1C[C@@H]2C[C@@H](c3nnc(C4CC4)o3)O[C@@H]2C1,-4.1%
6,Cc1cc(NC(=O)N(CCC#N)CCCN(C)C)ccc1F,-11.32%
7,NCCC(=O)N1CCC2(CC1)CN(C(=O)Cc1ccc(Cl)cc1)CCO2,10.62%
8,Cn1ncnc1CNC1CCCc2cc(F)ccc21 (stereo unspecified),-9.03%
9,CN(Cc1cccs1)C1CCC[C@@H]2CN(C(=O)c3cccn3C)C[C@H]12 (stereo partly specified),6.33%
10,O=C(O)CSc1nnc(-c2ccn[nH]2)n1-c1ccccc1C(F)(F)F,-43.98%
11,Cc1nc(CC(C)C)sc1C(=O)N1CCC1,11.18%
12,Nc1ccc(C(=O)N2C[C@H]3CC[C@@H](C2)N(Cc2ccccc2)C3)cn1,57.85%
13,Cc1cccc(N(CCC(N)=O)CC(=O)NC2CCCC2)c1,-22.8%
14,CC(C)CNC(=O)c1ccc2c(=O)n(-c3ccccc3)cnc2c1,43.75%
15,CCC[C@@H]1CN(Cc2cc3c(cc2OC)OCCO3)C[C@H]1C(=O)O,19.59%
16,COc1cccc(OCC(=O)NS(=O)(=O)c2cccnc2)c1,11.09%
17,CC(C)N1CCOCC2(CCCN(C(=O)c3cncn3C)C2)C1 (stereo unspecified),9.1%
18,COC(=O)CCNC(=O)c1ccc(NC(=O)N(C)CC(C)(C)C)cc1,6.85%
19,Cc1cccc(COc2ccc(C(C)NC(=O)CNC(N)=O)cc2)c1 (stereo unspecified),32.26%
20,CC(C)CNC(=O)[C@H]1CCS(=O)(=O)[C@@H]2CN(Cc3cccnc3)C[C@H]12,35.07%
21,Cc1ccc2c(c1)C(=O)NCC1(CCN(C(=O)c3cc(C)no3)CC1)O2,9.51%
22,O=C1CCC(c2ccccc2)(c2ccccc2)CN1CCO,22%

row,Structure (SMILES),INHIBITION
1,Cn1cnc2ccc(NC(=O)CCCn3cccn3)cc2c1=O,25.61%
2,CN1C(=O)CCCC12CCCN(Cc1nccs1)C2 (stereo unspecified),20.2%
3,CN(C)Cc1cnc2n1CCN(C(=O)NCc1ccccc1)CC2,53.44%
4,CC(=O)NCCNC(=O)Nc1ccc(Br)cc1C(C)C,-34.04%
5,Cc1ccc(CCC(=O)N2CCOCC2c2ncon2)c(C)c1 (stereo unspecified),35.23%
6,CC1CCN(CC(O)CNc2ccccn2)CC1 (stereo unspecified),39.95%
7,COc1ccc(-c2ccc(C3CNCCO3)nc2)cc1 (stereo unspecified),84.26%
8,CC(C)c1nccn1C1CCCN(C(=O)CCc2cscn2)C1 (stereo unspecified),21.39%
9,Cc1cc(C(=O)N2CCCC2c2nc(O)cc(C(C)C)n2)on1 (stereo unspecified),12.21%
10,CC(NC(=O)NCC1(c2ccc(F)cc2)CC1)c1nncn1C (stereo unspecified),-7.13%
11,O=C1CCC(c2nc(C3CCNCC3)no2)N1 (stereo unspecified),-6.77%
12,CC(C)Cc1cc(C(=O)NCc2nnc[nH]2)[nH]n1,16.6%
13,COc1ccc(F)cc1CN1CCN(Cc2nccn2C)C(C)C1 (stereo unspecified),-49.85%
14,O=C(CO)N1CCCC2(CCC(=O)N(CC3CC3)C2)C1 (stereo unspecified),62.38%
15,O=C1CCCc2cc(-c3csc(CCN4CCOC4=O)n3)ccc2N1,33.01%
16,O=C(CC1CCCC1)N1CCOC(c2nc(-c3ncccn3)no2)C1 (stereo unspecified),57.82%
17,Cc1ccc(N2CCC(N3C[C@@H](CN(C)C)[C@@H](CO)C3)CC2)cc1,27.85%
18,COc1ccc(CCC(C)Nc2cccc(SC)c2)cc1 (stereo unspecified),2.5%
19,CS(=O)(=O)Cc1nc(CN2CCc3ccccc3CC2)cs1,41.05%
20,Cn1cccc1CN1CCC2(CCCN(C(=O)c3cccnc3)C2)CC1,61.08%
21,O=C(CCn1ccccc1=O)N1CCCC(COc2ccc(F)cc2)C1 (stereo unspecified),8.25%
22,Cc1ccc(CNC(=O)CN2C=Nc3ccccc3S2(=O)=O)s1,3.86%

row,Structure (SMILES),INHIBITION
1,CCOc1ccc(Oc2cc(CN)ccn2)cc1,16.95%
2,Cc1cc2c(=O)n3c(nc2s1)CCN(C(=O)c1cn(C)nc1C)CC3,66.16%
3,CN(Cc1ccc(Cl)c(Cl)c1)C(=O)CNC(N)=O,32.81%
4,O=C(C1CCCc2[nH]ncc21)N1CCCC2(C1)OCCO2 (stereo unspecified),64.92%
5,Cc1ccsc1C(=O)NC(C)c1ccc2c(c1)CCC(=O)N2 (stereo unspecified),0.48%
6,CC(C)(C)CN1CCC(c2nnc(Cn3ccnc3)n2C2CC2)CC1,-13.72%
7,FC(F)(F)c1nc(NC2CCCCC2)c2ccccc2n1,52.43%
8,CC[C@@H]1N(Cc2ccc(F)cc2)CCC[C@]12CCC(=O)N2C,25.46%
9,CCc1ccc(C2CCCCCN2C(=O)CNC(=O)C2CC2)o1 (stereo unspecified),-1.21%
10,O=C(c1ccco1)N1CC2(CCNCC2)c2cc(Cl)ccc21,34.18%
11,Cc1noc2ncc(C(=O)N3CCCC3c3ccsc3)cc12 (stereo unspecified),60.09%
12,Oc1cccc(-c2cc(CC3(N(CC4CC4)CC4CC4)COC3)no2)c1,-4.2%
13,CC(C)C(=O)N1CCC12CCCN(C(=O)c1ccnnc1)C2 (stereo unspecified),-40.36%
14,CC(=O)NC[C@H]1C[C@@H]2CCN1C[C@@H]2c1cc(-c2cccs2)nn1C,35.89%
15,CC(C)n1c(=O)[nH]c2cn(-c3ccc(Br)cc3)c(=O)n21,22.07%
16,CCC(=O)N1CCC2(CC1)CC(N1CCOCC1)c1cc(C)ccc12 (stereo unspecified),48.17%
17,O=C(NCc1cccs1)[C@H]1CC[C@@H]2[C@@H](CCN2c2ncccn2)O1,-23.39%
18,Cc1ccc(CN2C[C@H](N3CCOCC3)[C@@H]3OCCC[C@@H]32)o1,63.23%
19,NCC1CCCCN1C(=O)Cc1cccc(Cl)c1 (stereo unspecified),-22.89%
20,CCNC(=O)[C@@H]1C[C@H](NC(=O)c2cncnc2C)CN1Cc1ccsc1,12.78%
21,CC[C@@H]1N(Cc2ccsc2)CCC[C@]12CCC(=O)N2C,62.46%
22,CCCc1noc(CCC(=O)N2CCN(C)CC2c2ccccc2)n1 (stereo unspecified),35.56%

row,Structure (SMILES),INHIBITION
1,CCO[C@@H]1CCN(C(=O)N(C)C)[C@@H]1Cc1cnn(C)c1,63.84%
2,Cn1ncc2c1NC(=O)CC2c1ccccc1Cl (stereo unspecified),33.16%
3,O=C(O)c1ccccc1CN1CCCC(Cc2ccn[nH]2)C1 (stereo unspecified),28.66%
4,COc1cc(NC(=O)c2ccc(CN3CC[C@H](O)C3)cc2)cc(OC)c1,20.71%
5,OC(c1ccccn1)C1CCN(Cc2cc3n(n2)CCCNC3)CC1 (stereo unspecified),-29.69%
6,CCOC(=O)N1CCC(C(=O)Nc2nnc(C(F)(F)F)[nH]2)CC1,-22.24%
7,Fc1ccc(-c2nc(CN3CCOC(Cn4cccn4)C3)co2)cc1 (stereo unspecified),-17.31%
8,COc1ccc(OCC2CCCN(Cc3ccncc3)C2)cc1 (stereo unspecified),-1.29%
9,CN(C)c1ncccc1N(C)C(=O)Cn1cc(-c2ccccc2)nn1,-34.37%
10,Cc1cccc(C)c1NC(=O)c1cccc(N(C)S(C)(=O)=O)c1C,-11.34%
11,CCc1n[nH]c(C2CN(C(=O)c3cc4c(s3)CCCC4)CCO2)n1 (stereo unspecified),20.28%
12,Cc1cnc(N)c(C(=O)C2CCN(C(=O)c3ccccc3F)CC2)c1,21.37%
13,CC(NC(=O)COCC(F)(F)F)c1nnc2n1CCCCC2 (stereo unspecified),15.08%
14,C[C@H](O)CNc1cc(-c2ccncc2)ncn1,-29.38%
15,CCN1CCN(c2ccc(CNC(=O)c3ccccc3F)cn2)CC1,20.41%
16,Cc1nccn1-c1ccc(NC(=O)C2CCCN2Cc2c[nH]cn2)cc1 (stereo unspecified),31.51%
17,CC(C)c1nc(C2CCCN2Cc2nccn2CC(F)(F)F)no1 (stereo unspecified),-20.05%
18,CNC(=O)CN1CCOCC2(C1)CN(C(=O)C(C)C)CCO2 (stereo unspecified),-6.94%
19,NC(=O)NCC1CCCCN1Cc1nc(-c2ccco2)no1 (stereo unspecified),-3.06%
20,CCc1nc(CC(=O)N2CCCCC2Cn2cccn2)cs1 (stereo unspecified),21.12%
21,CCCNC(=O)c1nn(CC)cc1Cl,-40.28%
22,CCC(=O)Nc1cccc(C(=O)NCCC2=CSC3=NCCCN23)c1,-17.86%

row,Structure (SMILES),INHIBITION
1,Cc1c(F)cccc1S(=O)(=O)N(C)CC(C)O (stereo unspecified),52.38%
2,Cc1nc(CN2CCN(C(=O)c3ccc(=O)n(C)c3)CC2)cs1,-3.4%
3,CCOCC(=O)N1CCC2(CC1)COC(COCc1ccccn1)C2 (stereo unspecified),18.05%
4,CN(C)C(=O)COC[C@H]1CC[C@@H]2[C@@H](CCN2Cc2ccccn2)O1,53.98%
5,Cc1ccc(Cl)cc1NC(=O)C1CSc2ncc(C)c(=O)n2C1 (stereo unspecified),61.06%
6,COc1cccc(C(O)CNC(=O)CC2CCCCC2)c1 (stereo unspecified),51.96%
7,CCOCC(O)CN1CCN(C(=O)c2ccc(OC)cc2)CC1 (stereo unspecified),2.8%
8,Fc1ccc2[nH]c(C3CCCN3Cc3c[nH]cn3)nc2c1 (stereo unspecified),19.59%
9,CC(CNC(=O)c1cnccn1)Oc1ccc(F)cc1 (stereo unspecified),52.84%
10,COc1ccc([C@@H]2CN(C(=O)CS(C)(=O)=O)C[C@H]2NC(C)=O)cc1,1.85%
11,CCc1n[nH]c(C2CN(C(=O)c3nc(C)ncc3Cl)CCO2)n1 (stereo unspecified),63.95%
12,CCn1nnc2c1C(COCCN(C)C)CN(S(C)(=O)=O)C2 (stereo unspecified),34.19%
13,Fc1cccc(-c2nnn3c2COCC(CNCc2nccs2)C3)c1 (stereo unspecified),3.18%
14,c1ccc(-c2nc(CCNC3CCOC4(CCOCC4)C3)no2)cc1 (stereo unspecified),58.53%
15,Cc1cc(C(=O)N2C[C@H](c3ccccc3)[C@@H](N)C2)c2ccc(F)cc2n1,2.31%
16,Cn1cncc1C(=O)N1C[C@@H]2CCN(c3cnccn3)C[C@@H]2C1,5.44%
17,CCN1CCCC1CN(Cc1ccoc1)CC1CCN(CCOC)CC1 (stereo unspecified),42.2%
18,CCc1n[nH]c(C2CN(C(=O)Cc3ccc(C)nc3)CCO2)n1 (stereo unspecified),36.48%
